Results filed as inconclusive are left out. Where a call stands in place of a potency, no number is given. Active and inactive are the calls of the source. The call rests on the fitted dose curve; in most records, active means well fitted inhibition curve with a large enough effect in the repeat runs; inconclusive means weak or mixed curves; inactive means no such curve, though single readings can be large or run the other way.
What follows are compounds tested against Estrogen receptor (Homo sapiens) (UniProt P03372) (assay: qHTS assay to identify small molecule antagonists of the estrogen receptor alpha (ER-alpha) signaling pathway using the BG1 cell line in the presence of 0.1 nM 17-beta-estradiol (AID 1259244; further: nearly all actives have a fitted effect of over 50% in size)). Conditions: VM7Luc4E2 (BG1) ERE-luciferase, antagonist mode, 0.1 nM E2, 22 h; series mostly up to 92.4 µM.
Chain of Estrogen receptor (Homo sapiens) (P03372 whole entry, looked up): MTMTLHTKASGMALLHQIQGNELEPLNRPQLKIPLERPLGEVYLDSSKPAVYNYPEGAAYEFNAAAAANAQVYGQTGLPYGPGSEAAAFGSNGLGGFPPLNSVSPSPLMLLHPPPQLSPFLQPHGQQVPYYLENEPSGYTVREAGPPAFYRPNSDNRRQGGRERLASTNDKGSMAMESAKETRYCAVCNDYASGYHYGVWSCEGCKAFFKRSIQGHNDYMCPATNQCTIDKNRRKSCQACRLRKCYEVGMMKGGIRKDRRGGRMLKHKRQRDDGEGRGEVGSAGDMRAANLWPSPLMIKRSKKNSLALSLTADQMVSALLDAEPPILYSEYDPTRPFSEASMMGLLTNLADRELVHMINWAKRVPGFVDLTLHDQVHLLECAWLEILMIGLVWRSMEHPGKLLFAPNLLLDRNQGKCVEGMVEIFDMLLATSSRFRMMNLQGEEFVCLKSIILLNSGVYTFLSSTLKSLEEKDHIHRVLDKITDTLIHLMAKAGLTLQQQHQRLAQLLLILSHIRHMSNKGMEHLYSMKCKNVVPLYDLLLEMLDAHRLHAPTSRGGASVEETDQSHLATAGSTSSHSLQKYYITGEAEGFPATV
Source text: National Center for Advancing Translational Sciences [NCATS]
NIH Chemical Genomics Center [NCGC]
U.S. Environmental Protection Agency [EPA]
National Institutes of Environmental Health Sciences [NIEHS]
National Toxicology Program [NTP]
U.S. Food and Drug Administration [FDA]
Estrogen receptor (ER), a member of the nuclear hormone receptor plays an important role in development, metabolic homeostasis and reproduction. Two subtypes of ER, ER-alpha and ER-beta, have similar expression patterns with some uniqueness in both types. Endocrine disrupting chemicals (EDCs) and their interactions with steroid hormone receptors like ER causes disruption of normal endocrine function. Therefore, it is important to understand the effect of environmental chemicals in ER signaling pathway. For identifying ER antagonists, VM7Luc4E2 cell line was used to screen against Tox21 compound libraries.
VM7Luc4E2 cell line (provided by Denison MS, University of California) endogenously express full-length ER-alpha and is stably transfected with a plasmid containing four estrogen responsive elements (ERE) upstream of a luciferase reporter gene. The current screening for identification of ER-alpha inhibitors against Tox21 compound libraries used lower concentration (0.1 nM) of 17beta-Estradiol as a stimulator.
Tox21 Assay Protocol Summary:
VM7Luc4E2 cells were cultured in phenol red free assay medium containing 10% charcoal stripped FBS for 5 days prior to the assay. The cells were dispensed at 4,000 cells/well in 4 uL of assay medium into white wall/solid-bottom 1536-well plates (Corning Life Sciences, Corning, NY) using a Multidrop Combi (ThermoFisher Scientific, Waltham, MA) dispenser. After the assay plates were incubated at 37C and 5% CO2 for 24 hr, 23 nL of compounds dissolved in DMSO, positive controls or DMSO only was transferred to the assay plates by a Pintool station (Kalypsys, San Diego, CA). The transfer of compounds was followed by the addition of 1 uL of 0.1 nM (final concentration) agonist (17beta-Estradiol)/assay medium using a Flying Reagent Dispenser (FRD, Aurora Discovery, San Diego, CA). The plates were incubated at 37C and 5% CO2 for 22 hr. For luciferase reporter gene assay, 4 uL of ONE-Glo reagent (Promega Corporation, Madison, WI) was added to each well using the FRD and after 30 min incubation at room temperature luminescence intensity was measured using ViewLux plate reader (PerkinElmer, Shelton, CT).
Potency means the concentration at half of the fitted maximal effect.

Row | Structure (SMILES) | Potency
1 | CC(C)OS(C)(=O)=O | inactive
2 | O=C(Nc1ccc2[nH]ccc2c1)c1cc2cc(F)ccc2n1Cc1cccc(F)c1 | inactive
3 | ClC1=C(Cl)[C@]2(Cl)[C@@H]3[C@@H](Cl)[C@H](Cl)C[C@@H]3[C@@]1(Cl)C2(Cl)Cl | inactive
4 | CCOCCOC(C)=O | inactive
5 | COC12CC[C@@]3(C[C@@H]1C(C)(O)C(C)(C)C)[C@H]1Cc4ccc(O)c5c4[C@@]3(CCN1CC1CC1)[C@H]2O5 (stereo not given in full) | 24.2 µM (active)
6 | CC(C)OC(=S)S | inactive
7 | N#CCCC(Br)(C#N)CBr (stereo not given) | inactive
8 | S=C=Nc1cccc2ccccc12 | 19.1 µM (active)
9 | CCc1cc(C)cc(CC)c1-c1c(OC(=O)C(C)(C)C)n2n(c1=O)CCOCC2 | inactive
10 | CC(=O)C(Cl)(Cl)Cl | 11.8 µM (active)
11 | Cc1ccc(CCl)cc1 | inactive
12 | CC(=[OH+])/C=C(/C)[O-].CC(=[OH+])/C=C(\C)[O-].CC(=[OH+])/C=C(\C)[O-].[Al] | inactive
13 | CC(C)CCCCCOC(=O)c1ccccc1C(=O)OCCCCCC(C)C | inactive
14 | Cc1ccc(C(=O)Cl)cc1 | inactive
15 | COC(=O)N(C(=O)N1CO[C@@]2(C(=O)OC)Cc3cc(Cl)ccc3C2=N1)c1ccc(OC(F)(F)F)cc1 | 46.9 µM (active)
16 | CN(C)C1CSSSC1 | inactive
17 | O=C(O)c1cc[c]([Hg][Cl])cc1 | inactive
18 | N#Cc1ccccc1N | inactive
19 | CCCCCCCCCBr | inactive
20 | Nc1ccc(Cc2ccc(N)c(Cl)c2)cc1Cl | 59.1 µM (active)

Row | Structure (SMILES) | Potency
21 | CCN(CC)C(=S)[S-].CCN(CC)C(=S)[S-].[Zn+2] | 1.08 µM (active)
22 | ClCc1ccccc1CCl | inactive
23 | CCOP(=S)(OCC)SCCS(=O)(=O)CC | inactive
24 | CC(C)OC(=O)C(O)(c1ccc(Cl)cc1)c1ccc(Cl)cc1 | inactive
25 | Nc1c(Oc2ccccc2)cc(O)c2c1C(=O)c1ccccc1C2=O | inactive
26 | c1ccc(Nc2ccc3ccccc3c2)cc1 | inactive
27 | Cc1cc(SCc2sc(-c3ccc(C(F)(F)F)c(F)c3)nc2C)ccc1OCC(=O)O | inactive
28 | C=CC(=O)N(C)C | inactive
29 | C=CC(=O)OCC(COC(=O)C=C)(COC(=O)C=C)COC(=O)C=C | 15.4 µM (active)
30 | O=[N+]([O-])c1c2ccccc2cc2ccccc12 | inactive
31 | CC(C)CC(C)N (stereo not given) | inactive
32 | Clc1ccc(Oc2ccccc2)cc1 | inactive
33 | Cc1cc(Cl)ccc1O[C@H](C)C(=O)O | inactive
34 | BrC(Br)C(Br)(Br)Br | inactive
35 | Cc1cc(C)c(C2=C(OC(=O)CC(C)(C)C)C3(CCCC3)OC2=O)c(C)c1 | inactive
36 | CCCCCCCCCC[N+](C)(C)CCCCCCCCCC | 30.6 µM (active)
37 | CC(c1ccc(O)cc1)c1ccc(O)cc1 | inactive
38 | CC(C)CBr | inactive
39 | Nc1ccccc1C(=O)Oc1ccc2ccccc2c1 | inactive
40 | O=c1c(C2CC(c3ccc(-c4ccc(Br)cc4)cc3)Cc3ccccc32)c(O)sc2ccccc12 (stereo not given) | 13.3 µM (active)
